Measurements published in PubChem BioAssay (NCATS).
Values joined by “and” are separate entries in the source; they are usually repeats but may differ in a detail not shown here. Equal values may be shown once. Inconclusive results are not listed. Active and inactive are the calls of the source. Unless noted, calls follow the shape of the full dose curve.

Experiment: Cell Viability - LYMP1-002 - Assay at 40 hr (AID 994; active = well fitted cell-killing curve with a large enough effect;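 also: 0% = DMSO only and full inhibition = 92 µM tetraoctylammonium bromide; nearly all actives have a fitted effect of over 60% in size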)
Conditions: LYMP1-002 lymphoblastoid cell viability; series mostly up to 92.2 µM; viability change, negative = cytotoxic: at the top concentration
How it was run: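 qHTS cytotoxicity; 2500 cells/well, 5 hr 37 C settle, compound 40 hr 37 C. CellTiter-Glo, 30 min RT, luminescence (ATP). Concentration-response, Hill fit → AC50. Pos. ctrl tetraoctylammonium bromide.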
With C=C(C)[C@H]1CC=C(C)C(=O)C1 the “viability change, negative = cytotoxic” value was -6.53% (inactive). With C=CC(C)(O)CCC=C(C)C (stereo unspecified) the “viability change, negative = cytotoxic” value was 4.31% (inactive). For COS(C)(=O)=O, the “viability change, negative = cytotoxic” value was -2.03% (inactive).

Experiment: qHTS Assay for Lipid Storage Modulators (AID 1519); as to activity change, negative = inhibition: % is scaled to controls: 0 for no effect and ±100 for the full control effect
Conditions: Drosophila S3 cells, BODIPY lipid droplet/cell ratio, laser cytometry; at 25.7 µM (top of the series); cells loaded with oleic acid
How it was run: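 Cells seeded at 5,000 per well were treated with compounds over a concentration series and loaded with oleic acid (400 uM, as added). Lipid droplet fluorescence (488 nm excitation, 500-530 nm channel) was read by laser-scanning cytometry and normalized to 20 uM Triacsin C.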
In the case of CN(C)CC/C=C1\c2ccccc2CSc2ccccc21, the activity change, negative = inhibition is reported as -6.7% (inactive). With COC(=O)C1=CO[C@@H](C)[C@H]2CN3CCc4c([nH]c5ccccc45)[C@@H]3C[C@H]12 the activity change, negative = inhibition was -0.703% (inactive) and -0.794% (inactive). With CC(C)N1CCN(c2ccc(OC[C@@H]3CO[C@@](Cn4cncn4)(c4ccc(Cl)cc4Cl)O3)cc2)CC1 the activity change, negative = inhibition was -0.441% (inactive). With CC12CC[C@@H]3c4ccc(OS(=O)(=O)O)cc4CC[C@H]3C1CCC2=O (stereo partly specified) the activity change, negative = inhibition was -2.17% (inactive). For C[C@@H]1CCC[C@H](C)N1NC(=O)c1ccc(Cl)c(S(N)(=O)=O)c1, the activity change, negative = inhibition was 1.49% (inactive).

Same assay, conditions: Drosophila S3 cells, BODIPY lipid droplet/cell ratio, laser cytometry; at 57.5 µM (top of the series); cells loaded with oleic acid
In the case of COCCn1c(=O)c(C)nc2cnc(Nc3ccccc3)nc21, the activity change, negative = inhibition is reported as -1.55% (inactive). With C=C(C)[C@H]1CC=C(C)C(=O)C1 the activity change, negative = inhibition was -4.73% (inactive). For COc1cccc(Cn2c(=O)cnc3cnc(N4CCN(C)CC4)nc32)c1, the activity change, negative = inhibition was 5.18% (inactive). In the case of N#Cc1cccc(-c2ccc3ncnc(NCc4ccccc4)c3c2)c1, the activity change, negative = inhibition is reported as -0.0166% (inactive). In the case of COc1ncc2nc(-c3cccs3)c(=O)n(C)c2n1, the activity change, negative = inhibition is reported as 6% (inactive). With Cc1ccccc1-c1ccc2ncnc(N3CCN(C)CC3)c2c1 the activity change, negative = inhibition was -2.02% (inactive). For Oc1ccc2c(c1)OCC1(O)Cc3cc(O)c(O)cc3C21 (stereo unspecified), the activity change, negative = inhibition was 11.4% (inactive). For C[N+](C)(C)CC(O)CC(=O)O (stereo unspecified), the activity change, negative = inhibition was 3.18% (inactive). With COc1ccccc1-c1ccc2ncnc(Nc3ccccc3)c2c1 the activity change, negative = inhibition was -15.1% (inactive). In the case of C=CC(C)(O)CCC=C(C)C (stereo unspecified), the activity change, negative = inhibition is reported as -9.56% (inactive). For O=c1cc(-c2ccc(O)cc2)oc2cc(O[C@H]3OC(CO)C(O)C(O)C3O)cc(O)c12 (stereo partly specified), the activity change, negative = inhibition was 6.29% (inactive). With O=C(/C=C/c1ccc(O)c(O)c1)OC(Cc1ccc(O)c(O)c1)C(=O)O (stereo unspecified) the activity change, negative = inhibition was 6.07% (inactive) and 7.21% (inactive). With N#Cc1ccccc1-c1ccc2ncnc(NCc3cccs3)c2c1 the activity change, negative = inhibition was 2.64% (inactive). For C=C[C@](C)(O)CCC=C(C)C, the activity change, negative = inhibition was 3.04% (inactive). For COc1ccccc1CNc1ncnc2ccc(-c3cccc(C#N)c3)cc12, the activity change, negative = inhibition was -12.8% (inactive). For COc1ccccc1CNc1cc(-c2cccc(C#N)c2)ncn1, the activity change, negative = inhibition was 3.16% (inactive). With C#C[C@]1(O)CCC2C3CCC4=C(CCC(=O)C4)C3CC[C@@]21C (stereo partly specified) the activity change, negative = inhibition was 7.93% (inactive). In the case of CC1(C)SC2C(NC(=O)Cc3ccccc3)C(=O)N2C1C(=O)O (stereo unspecified), the activity change, negative = inhibition is reported as 5.55% (inactive). With Cc1nc2cnc(N3CCN(C)CC3)nc2n(C[C@H]2CCCO2)c1=O the activity change, negative = inhibition was 2.98% (inactive). For C=C(NC(=O)C(=C)NC(=O)c1csc(C2=NC3c4csc(n4)C4NC(=O)c5csc(n5)C(C(C)(O)C(C)O)NC(=O)C5CSC(=N5)C(=CC)NC(=O)C(C(C)O)NC(=O)c5csc(n5)C3(CC2)NC(=O)C(C)NC(=O)C(=C)NC(=O)C(C)NC(=O)C(C(C)CC)NC2C=Cc3c(C(C)O)cc(nc3C2O)C(=O)OC4C)n1)C(N)=O (stereo unspecified), the activity change, negative = inhibition was -19.2% (inactive). With COS(C)(=O)=O the activity change, negative = inhibition was 5.21% (inactive). For CC(C)(S)[C@H](N)C(=O)O, the activity change, negative = inhibition was 4.84% (inactive). With NC(Cc1c[nH]c2ccccc12)C(=O)O (stereo unspecified) the activity change, negative = inhibition was 9.94% (inactive). In the case of COc1cc2c(cc1OC)C1Cc3ccc(OC)c(OC)c3CN1CC2 (stereo unspecified), the activity change, negative = inhibition is reported as 8.32% (inactive). For FC(F)(F)c1ccccc1-c1ccc2ncnc(N3CCOCC3)c2c1, the activity change, negative = inhibition was 5.7% (inactive). In the case of O=c1ccc2ccc(O)cc2o1, the activity change, negative = inhibition is reported as 5.83% (inactive). In the case of COc1ccccc1-c1ccc2ncnc(NCCN3CCOCC3)c2c1, the activity change, negative = inhibition is reported as -9.29% (inactive). With FC(F)(F)c1ccccc1-c1ccc2ncnc(NCc3cccs3)c2c1 the activity change, negative = inhibition was -3.1% (inactive). For COc1cccc(Cn2c(=O)c(C)nc3cnc(Nc4cccc(OC)c4)nc32)c1, the activity change, negative = inhibition was -5.29% (inactive). With CN1C(CC(=O)c2ccccc2)CCCC1CC(O)c1ccccc1 (stereo unspecified) the activity change, negative = inhibition was -2.13% (inactive). With COc1ccc2ccc(=O)oc2c1 the activity change, negative = inhibition was 7.71% (inactive). For Cc1cnc(CNc2ncnc3ccc(-c4ccccc4C(F)(F)F)cc23)cn1, the activity change, negative = inhibition was 0.934% (inactive). With O=C(Cc1cccs1)NC1C(=O)N2C(C(=O)[O-])=C(C[n+]3ccccc3)CSC12 (stereo unspecified) the activity change, negative = inhibition was 7.61% (inactive). With CN1CCN(c2ccnc(-c3ccc(N(C)C)cc3)n2)CC1 the activity change, negative = inhibition was 10.5% (inactive).

Same assay, conditions: Drosophila S3 cells, BODIPY lipid droplet/cell ratio, laser cytometry; measured here: cell count channel max response; cells loaded with oleic acid
Work on COCCn1c(=O)c(C)nc2cnc(Nc3ccccc3)nc21 yielded a max response of -5.32%. Work on C=C(C)[C@H]1CC=C(C)C(=O)C1 yielded a max response of -28%. For COc1cccc(Cn2c(=O)cnc3cnc(N4CCN(C)CC4)nc32)c1, the max response was 20.4%. Compound N#Cc1cccc(-c2ccc3ncnc(NCc4ccccc4)c3c2)c1 has a max response of 4.36%. COc1ncc2nc(-c3cccs3)c(=O)n(C)c2n1 gave a max response of 19.4%. In the case of Cc1ccccc1-c1ccc2ncnc(N3CCN(C)CC3)c2c1, the max response is reported as 10.5%. Compound Oc1ccc2c(c1)OCC1(O)Cc3cc(O)c(O)cc3C21 (stereo unspecified) has a max response of -15.6%. C[N+](C)(C)CC(O)CC(=O)O (stereo unspecified) showed a max response of 12.3%. Work on COc1ccccc1-c1ccc2ncnc(Nc3ccccc3)c2c1 yielded a max response of -15.8%. C=CC(C)(O)CCC=C(C)C (stereo unspecified) showed a max response of -17.5%. O=c1cc(-c2ccc(O)cc2)oc2cc(O[C@H]3OC(CO)C(O)C(O)C3O)cc(O)c12 (stereo partly specified) gave a max response of -4.63%. For CN(C)CC/C=C1\c2ccccc2CSc2ccccc21, the max response was -12.7%. With COC(=O)C1=CO[C@@H](C)[C@H]2CN3CCc4c([nH]c5ccccc45)[C@@H]3C[C@H]12 the max response was 3.91% and -17.6%. In the case of O=C(/C=C/c1ccc(O)c(O)c1)OC(Cc1ccc(O)c(O)c1)C(=O)O (stereo unspecified), the max response is reported as 10.1% and -5.16%. N#Cc1ccccc1-c1ccc2ncnc(NCc3cccs3)c2c1 gave a max response of 0.851%. C=C[C@](C)(O)CCC=C(C)C gave a max response of 15.3%. COc1ccccc1CNc1ncnc2ccc(-c3cccc(C#N)c3)cc12 showed a max response of -3.32%. COc1ccccc1CNc1cc(-c2cccc(C#N)c2)ncn1 showed a max response of 4.01%. Compound C#C[C@]1(O)CCC2C3CCC4=C(CCC(=O)C4)C3CC[C@@]21C (stereo partly specified) has a max response of -6.89%. CC(C)N1CCN(c2ccc(OC[C@@H]3CO[C@@](Cn4cncn4)(c4ccc(Cl)cc4Cl)O3)cc2)CC1 showed a max response of -0.321%. CC1(C)SC2C(NC(=O)Cc3ccccc3)C(=O)N2C1C(=O)O (stereo unspecified) gave a max response of 11.4%. In the case of Cc1nc2cnc(N3CCN(C)CC3)nc2n(C[C@H]2CCCO2)c1=O, the max response is reported as 2.4%. In the case of C=C(NC(=O)C(=C)NC(=O)c1csc(C2=NC3c4csc(n4)C4NC(=O)c5csc(n5)C(C(C)(O)C(C)O)NC(=O)C5CSC(=N5)C(=CC)NC(=O)C(C(C)O)NC(=O)c5csc(n5)C3(CC2)NC(=O)C(C)NC(=O)C(=C)NC(=O)C(C)NC(=O)C(C(C)CC)NC2C=Cc3c(C(C)O)cc(nc3C2O)C(=O)OC4C)n1)C(N)=O (stereo unspecified), the max response is reported as 27.8%. Compound COS(C)(=O)=O has a max response of -1.86%. With CC(C)(S)[C@H](N)C(=O)O the max response was 10.4%. With NC(Cc1c[nH]c2ccccc12)C(=O)O (stereo unspecified) the max response was 25.9%. COc1cc2c(cc1OC)C1Cc3ccc(OC)c(OC)c3CN1CC2 (stereo unspecified) showed a max response of 12.8%. For FC(F)(F)c1ccccc1-c1ccc2ncnc(N3CCOCC3)c2c1, the max response was 20.5%. CC12CC[C@@H]3c4ccc(OS(=O)(=O)O)cc4CC[C@H]3C1CCC2=O (stereo partly specified) gave a max response of -14.5%. For O=c1ccc2ccc(O)cc2o1, the max response was 11.1%. In the case of COc1ccccc1-c1ccc2ncnc(NCCN3CCOCC3)c2c1, the max response is reported as -4.88%. With FC(F)(F)c1ccccc1-c1ccc2ncnc(NCc3cccs3)c2c1 the max response was 9.21%. Work on C[C@@H]1CCC[C@H](C)N1NC(=O)c1ccc(Cl)c(S(N)(=O)=O)c1 yielded a max response of 17.3%. Work on COc1cccc(Cn2c(=O)c(C)nc3cnc(Nc4cccc(OC)c4)nc32)c1 yielded a max response of 11.9%. Compound CN1C(CC(=O)c2ccccc2)CCCC1CC(O)c1ccccc1 (stereo unspecified) has a max response of 13%. With COc1ccc2ccc(=O)oc2c1 the max response was -2.86%. In the case of Cc1cnc(CNc2ncnc3ccc(-c4ccccc4C(F)(F)F)cc23)cn1, the max response is reported as 8.56%. O=C(Cc1cccs1)NC1C(=O)N2C(C(=O)[O-])=C(C[n+]3ccccc3)CSC12 (stereo unspecified) showed a max response of 18%. Work on CN1CCN(c2ccnc(-c3ccc(N(C)C)cc3)n2)CC1 yielded a max response of 22.6%.
